# DRD3 agonist = activates the human D3 dopamine receptor. P35462. D3R DiscoveRx beta-arrestin cells, luminescence, 90 min. max activation, %. AID 652048. actives 0.58% (n = 410,000); in the data active = max activation above about 30%
#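 Agonist mode: compounds and dopamine controls were applied to plated cells for 90 min at 37 degrees C after an overnight attachment at 1500 cells/well. Luminescent read-out followed 30 - 60 minutes at room temperature with DiscoveRx detection reagent.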
# D3 antag = blocks the human D3 dopamine receptor. P35462. D3R cells, DiscoveRx beta-arrestin luminescence, antagonist mode; stronger effect = lower value. max response, negative = inhibition, %. actives 2.5% (n = 360,000); in the data active = max response below about -50%; inconclusive = no clear call, values can overlap the other calls
#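 Cells plated overnight at 1500 cells/well, then exposed to library compounds with dopamine controls for 90 minutes at 37 degrees C. DiscoveRx reagent added for 30–60 minutes at room temperature; luminescence read, quantitative HTS format.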
# D1 potentiator = enhances dopamine response at the human D1 receptor; P21728; HEK293 TREx D1 cells, calcium flux, dopamine EC20 potentiation; potentiation, % at 10 µM; actives 0.036% (n = 360,000); AID 504651; in the data active = potentiation above about 30%
# Target sequence (P21728 whole entry, looked up): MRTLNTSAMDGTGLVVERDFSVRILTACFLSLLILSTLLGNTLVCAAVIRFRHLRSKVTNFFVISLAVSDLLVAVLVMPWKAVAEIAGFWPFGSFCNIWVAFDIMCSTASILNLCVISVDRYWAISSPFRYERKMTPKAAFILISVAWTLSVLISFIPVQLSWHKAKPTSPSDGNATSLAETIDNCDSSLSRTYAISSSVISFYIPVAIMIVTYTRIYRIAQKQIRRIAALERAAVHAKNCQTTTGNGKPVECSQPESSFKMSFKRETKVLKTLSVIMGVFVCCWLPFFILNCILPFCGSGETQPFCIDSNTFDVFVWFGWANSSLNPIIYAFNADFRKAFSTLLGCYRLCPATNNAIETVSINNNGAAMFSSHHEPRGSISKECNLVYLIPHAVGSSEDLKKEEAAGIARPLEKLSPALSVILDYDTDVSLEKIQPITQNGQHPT
# D1 antagonist = antagonists of human D1 dopamine receptor; P21728; HEK293 TREx D1 cells, calcium flux, dopamine EC80; stronger effect = lower value; activity change, negative = inhibition, % at 10 µM; actives 3.2% (n = 360,000); AID 504652; in the data active = activity change below about -30%
#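 HEK293 T-REx cells expressing inducible, force-coupled D1 receptor; no-wash Ca dye, 30–90 min RT. Cmpd → 180 s read at 1 Hz → EC80 DA → 180 s read.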
# D1 ag = human D1 receptor agonism; P21728; actives 1% (n = 360,000); activation, % at 2 µM; HEK293 T-REx D1 cells, calcium flux, agonist mode; AID 504660; in the data active = activation above about 30%
#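 Agonism was scored from calcium flux recorded over 180 s (1 read/s) after pintool compound addition, following a 10-cycle baseline. Cells were inducible force-coupled HEK293 TREx D1, plated overnight at 30 C and loaded with no-wash calcium dye.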
# A number is an active result; – = inactive; ? = inconclusive; · = no result shown; ! = not active in a repeat. A selection: hits, their analogues and other compounds. The true share with any hit is near 6%.
SMILES,DRD3 agonist,D3 antag,D1 potentiator,D1 antagonist,D1 ag
c1ccc(CN(Cc2ccccc2)c2c3c(nc4ncnn24)CCC3)cc1,–,–,–,–,–
Cc1cccc(-c2nn(-c3ccccc3)cc2C(=O)N(C)CC(=O)Nc2ccc(N3CCOCC3)cc2)c1,–,–,–,-71,–
COc1ccc([C@]23Cc4cc(OC)c(OC)cc4C(O2)c2c(cc(-c4ccccc4)oc2=O)O3)cc1,·,·,–,–,–
Fc1ccc(SCCc2ccncc2)cc1,–,?,–,-34!,–
COCCNc1nc(NCc2cccc(Cl)c2)c2cnn(C)c2n1,–,·,–,–,–
CC(C)c1cc(C(=O)Nc2cccc(C(F)(F)F)c2)no1,–,-53,–,–,–
Cc1c(C(=O)N(C)C)sc2c1c(=O)n(-c1ccccc1C(F)(F)F)c(=O)n2Cc1ccccc1C#N,–,·,–,–,–
O=C(Oc1cccc2cccnc12)c1cccc([N+](=O)[O-])c1,–,?,–,–,–
CC(=O)NCCc1nc2cc(NS(=O)(=O)c3ccc(Cl)cc3)ccc2n1C,–,–,–,–,–
CCN1CCN(c2nc(C)c3c(n2)CC(C)CC3=O)CC1 (configuration not stated),–,–,–,–,–
Cc1cccc(C)c1NC(=S)NCCc1ccc(O)c(O)c1,–,–,–,-48,–
COc1ccc(OCC(=O)NCc2ccc3c(c2)CCN3C(=O)c2cccc(C)c2)cc1,–,·,–,–,–
COc1ccc(NC(=O)Cc2noc3ccc(C)cc23)cc1Cl,–,·,–,-31,–
O=C(c1ccco1)N1CCN(Cc2cccc(F)c2)CC1,36,–,–,–,–
CCCCNC(=O)Cn1ncc2c(C)n(Cc3cccc(Cl)c3)c(C)c2c1=O,–,·,–,–,–
NS(=O)(=O)c1ccc(NCc2ccccc2OCc2ccc(F)cc2)cc1,–,–,–,–,–
COC(=O)c1ccccc1OCCCCN1CC(C)OC(C)C1 (configuration not stated),–,–,–,–,–
COc1ccc([N+](=O)[O-])cc1NC(=O)c1cn(-c2ccc(Cl)cc2)c(=O)c2ccccc12,–,-53,–,–,–
COc1ccc(Cc2nnc(Nc3ccc(C)cc3C)[nH]c2=O)cc1,–,-61,–,–,–
CN(CCOCCOc1ccc2ccccc2c1)Cc1ccccc1,–,-64.1,–,–,–
CN(Cc1ccccc1Br)C(=O)CN1C(=O)NC2(CCCCCC2)C1=O,–,–,–,-76.2,–
O=C(c1ccco1)N1CCN(Cc2ccc(Cl)cc2)CC1,–,–,·,·,·
Cc1cc(NC(=S)Nc2ccc(C)c(Cl)c2)n[nH]1,–,–,–,-39,–
COc1cc(OC)c(NC(=O)Cn2c(=O)oc3cc(S(=O)(=O)N4CCCC4)ccc32)cc1Cl,–,·,–,–,–
COc1cccc(NC(=O)CSc2nc(C)c(Cc3ccccc3)c(=O)[nH]2)c1,–,·,–,-72.8,–
SMILES,DRD3 agonist,D3 antag,D1 potentiator,D1 antagonist,D1 ag
O=C(CSc1nnc(-c2ccncc2)n1-c1ccccc1)Nc1ccc(Br)cc1,–,·,–,–,–
COc1ccc(C(=O)OCCN2CCCCC2)cc1,–,-78,–,–,–
COc1ccccc1COCC(O)CNCCc1ccc(C(F)(F)F)cc1 (configuration not stated),–,–,–,–,50
Cc1cc(NC(=O)COn2nnc3ccc(Cl)cc32)no1,–,–,–,–,–
COc1ccccc1NC(=O)CN1CCC(C(=O)c2ccc(F)cc2)CC1,–,-70.3,–,–,–
Cc1cccc(NS(=O)(=O)c2ccc3c(c2)CCN3C(=O)C2CC2)c1C,–,·,–,–,–
O=C(c1ccc2c(c1)N(Cc1ccc(F)cc1)C(=O)c1ccccc1S2(=O)=O)N1CCCCCC1,–,·,–,–,–
COC(=O)c1cc(NC(=O)c2nn(C)c3c2COc2ccccc2-3)cc(C(=O)OC)c1,–,·,–,-55,–
CC(C)c1ccc(NC(=O)COc2ccccc2)cc1,–,–,–,–,–
O=C1N(Cc2cccc(Cl)c2)C[C@@H]2C[C@@H](c3ccc4nonc4c3)N3CCC[C@@]123,–,–,–,-36,–
CCOc1ccccc1CN1CCN(Cc2c[nH]c3ccccc23)CC1CCO (configuration not stated),–,–,–,–,–
Cc1cc(C)n(-c2nc3ccccc3nc2Nc2ccc3[nH]c(=O)[nH]c3c2)n1,42,–,–,–,–
Cc1ccc2ncc3c(-c4ccccc4)nn(CC(=O)NC4CCCCC4)c3c2c1,–,·,–,–,–
Cc1cc(=O)oc(C)c1C(=O)OC(C(=O)c1ccccc1)c1ccccc1 (configuration not stated),–,–,–,-42,–
O=C(/C=C/c1ccco1)Nc1sc2c(c1C(=O)O)CCC2,–,–,–,–,–
CC(=O)O[C@@H](C[C@@H](C)C1=C2C[C@H](O)C3[C@@]4(C)CCC(=O)C(C)(C)C4CC[C@]3(C)[C@@]2(C)CC1)[C@H]1OC1(C)C (some centres not stated),50,–,·,·,·
C=C1c2c(Cl)ccc(O)c2C(O)=C2C(=O)[C@]3(O)C(O)=C(C(N)=O)C(=O)[C@@H](N(C)C)[C@@H]3[C@@H](O)[C@H]12,–,·,·,·,·
Clc1cccc(-c2ccc(/C=N/n3cnnc3)o2)c1Cl,–,–,–,-61,–
COc1cc2c(cc1OC)CN(Cc1cc(=O)oc3cc(C)c(Cl)cc13)CC2,–,–,–,–,–
CCCc1[nH]nc2c1C(c1ccc(OCCN3CCOCC3)c(OC)c1)C(C#N)=C(N)O2 (configuration not stated),–,-64,–,–,–
FC(F)(F)c1ccnc(N2CCN(Cc3cnc(-c4ccccc4)[nH]3)CC2)c1,–,-77,–,–,–
Cc1c(C(=O)N2CCCCC2)c(S(=O)(=O)N2CCN(c3ccc(Cl)cc3)CC2)c(C)n1C,–,–,–,-32.4,–
CCc1ccccc1-n1c(SCC(=O)NC)nnc1-c1ccco1,–,–,–,-37,–
Cc1ccccc1NC(=O)CCNC(=O)Cn1ccc2ccccc2c1=O,–,·,–,-35,–

# Bioassay records deposited in PubChem BioAssay by National Center for Advancing Translational Sciences (NCATS).
